Most compounds without a hit are left out; they make up all but 18% or so of the library.
IL1B secr inh: blocks inflammasome-driven IL-1 beta release. THP-1 LPS/ATP IL-1B secretion, AlphaLISA, 16 h; hits give low values. activity change, % at 57.5 µM. actives 4.7% (n = 360,000); in the data active = activity change below about -50%; inconclusive = mostly about -30% to -49%; also: % is scaled to controls: 0 for no effect and ±100 for the full control effect
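Secreted IL-1B measured by AlphaLISA bead assay after 16 h compound exposure of THP-1 cells; compounds (final up to 57.5 uM) added 1 h before LPS (250 ng/mL) and ATP (1.25 mM) stimulation; lower signal means less secretion.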
DT40 TDP1 CPT: growth inhibition of DT40 Tdp1-/-;hTDP1 cells with camptothecin (screen for TDP1 inhibitors) | actives 12% (n = 420,000) | chicken DT40 Tdp1-/-;hTDP1 cells + 20 nM CPT, ATP luminescence, 48 h | Potency, µM (highest dose often 46.2 µM), for the others: top-dose activity change, negative = growth inhibition, actives largely listed as inhibitors; also: potency is read from the fitted curve at half-maximal effect; % is scaled to controls: 0 for no effect and ±100 for the full control effect; nearly all actives have a fitted effect of over 55% in size
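Chicken DT40 Tdp1-/- cells stably complemented with human TDP1 were seeded at 400 cells/well in medium containing 20 nM camptothecin, exposed to pin-transferred compounds, and grown at 37 °C for at least 48 hr. Viability was read as ATP luminescence.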
DT40 TDP1 no CPT: qHTS for Inhibitors of human tyrosyl-DNA phosphodiesterase 1 (TDP1): qHTS in cells in absence of CPT; DT40 Tdp1-/- hTDP1 cells, no CPT, ATP luminescence, 48 h; Potency, µM (doses to about 46.2 µM), for the others: top-dose activity change, negative = growth inhibition, usual class: inhibitors; actives 15% (n = 420,000); AID 686978, 2013; also: potency is read from the fitted curve at half-maximal effect; % is scaled to controls: 0 for no effect and ±100 for the full control effect; nearly all actives have a fitted effect of over 55% in size
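Cells were dispensed at 400 per well, compounds added by pin tool, plates incubated ≥48 hr at 37 °C, then CellTiter-Glo added for 30 min at room temperature before luminescence reading. Line: DT40 Tdp1-/- complemented with hTDP1; camptothecin omitted.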
TDP1 block: blocks human tyrosyl-DNA phosphodiesterase 1; Potency, µM (doses to about 130 µM), without a hit: top-dose activity change, negative = inhibition, most hits filed as inhibitors; Q9NUW8; recombinant TDP1, AlphaScreen DNA substrate cleavage; actives 0.28% (n = 350,000); also: potency is read from the fitted curve at half-maximal effect; % is scaled to controls: 0 for no effect and ±100 for the full control effect; nearly all actives have a fitted effect of over 40% in size
Target sequence (Q9NUW8 whole entry, looked up): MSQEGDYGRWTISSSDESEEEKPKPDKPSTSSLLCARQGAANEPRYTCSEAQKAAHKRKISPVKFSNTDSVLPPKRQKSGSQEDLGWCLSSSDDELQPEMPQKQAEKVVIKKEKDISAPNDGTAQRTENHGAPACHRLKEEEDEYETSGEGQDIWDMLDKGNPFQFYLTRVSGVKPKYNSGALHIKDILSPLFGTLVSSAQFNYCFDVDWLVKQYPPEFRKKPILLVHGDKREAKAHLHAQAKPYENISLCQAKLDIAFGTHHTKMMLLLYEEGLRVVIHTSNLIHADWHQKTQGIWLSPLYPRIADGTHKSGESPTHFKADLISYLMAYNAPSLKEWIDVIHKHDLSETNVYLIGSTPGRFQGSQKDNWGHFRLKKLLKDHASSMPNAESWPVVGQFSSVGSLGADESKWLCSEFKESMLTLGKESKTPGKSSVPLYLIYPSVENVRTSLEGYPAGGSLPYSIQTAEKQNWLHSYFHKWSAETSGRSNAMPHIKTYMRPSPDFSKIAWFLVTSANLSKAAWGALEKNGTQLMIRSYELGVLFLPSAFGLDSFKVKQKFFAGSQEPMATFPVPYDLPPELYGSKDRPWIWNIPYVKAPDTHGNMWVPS
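Signal: AlphaScreen proximity between streptavidin donor and anti-FITC acceptor beads on intact substrate. Reaction: Tdp1 1 nM, substrate 15 nM final, 5 min RT after 15 min compound preincubation.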
HepG2 tox: counter-screen for TGF-b inhibitors: cytotoxicity in HepG2 cells; HepG2 CAGA-GFP viability, ATP luminescence, 18 h; Potency, µM (top dose mostly 46.1 µM), inactives show at the highest dose activity change, negative = cytotoxicity, hits mostly cytotoxic; actives 0.76% (n = 410,000); also: potency is read from the fitted curve at half-maximal effect
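CellTiter-Glo luminescence gave cytotoxicity after 18 hours at 37 degrees C. The cells were HepG2 CAGA-GFP in 1% FBS DMEM, stimulated with 500 pg/mL TGF-beta after compound addition. %Activity was normalised to no-cell wells (complete cell-killing) and DMSO (no toxicity), and curves were fitted and classified.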
TGFb SMAD3 inh: TGF-b pathway inhibition; actives 1.2% (n = 410,000); AID 588855; HepG2 CAGA-GFP TGF-b/SMAD3 reporter, GFP fluorescence, 18 h; TGF-beta stimulated, 500 pg/mL final; Potency, µM (top dose mostly 46.1 µM), without a hit: top-dose activity, negative = inhibition, most hits filed as inhibitors; also: potency is read from the fitted curve at half-maximal effect; % is scaled to controls: 0 for no effect and ±100 for the full control effect; nearly all actives have a fitted effect of over 65% in size
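HEPG2 CAGA-GFP cells (1000/well, DMEM with 1% FBS) were pre-incubated 2 h at 37 degrees C, given compound by pin tool, then stimulated with TGF-beta at 500 pg/mL final for 18 h before per-cell GFP fluorescence imaging.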
* marks the source's active call; other numbers are inactive results; u = inconclusive; x = not tested or not shown; ! = not confirmed by another sample; [ ] = remark or other dose. Unless noted, calls follow the shape of the dose curve; as a rule, active = well fitted curve in the direction sought with a large enough effect; inconclusive = small, poorly fitted or top-dose-only effect, or another doubt; inactive = no such curve, though single readings can be large; an effect the other way counts as inactive or inconclusive.

SMILES	IL1B secr inh	DT40 TDP1 CPT	DT40 TDP1 no CPT	TDP1 block	HepG2 tox	TGFb SMAD3 inh
CCOC(=O)N1CCN(S(=O)(=O)c2ccc(F)c(C(=O)Nc3ccc(C(C)C)cc3)c2)CC1	0.6	18.4µM*	18.4µM*	2.6%	13.5%	-2.4%
Cc1ccc(NC(=O)CSCC(=O)N2CCCc3ccccc32)cc1	12.4	-10.9%	-22.9%	-7.4%	-0.5%	-17.7%
CON(C)C(=O)c1nnc2c(n1)[nH]c1ccccc12	x	x	x	6.9%[21 µM]	x	x
O=C1c2cccnc2C(=O)N1Cc1ccc(Cl)cc1	12.5	-14.9%	-10.9%	0.0%	-23.1%	-0.5%
O=C(CSc1nc(-c2ccccc2)cs1)Nc1nccs1	36.5	u	16.4µM*	4.8%	-23.8%	0.1%
O=C(/C=C/c1ccccc1Cl)Nc1cccc(O)c1	-13.0	u	u	4.6%	-7.6%	-20.0%
COc1ccccc1Cc1c(C(C)(C)C)nc2ccc(C)cn12	6.0	0.651µM*	9.2µM*	x	-39.5%	u
COC(=O)c1ccccc1NC(=O)CCCn1nc([N+](=O)[O-])c(Br)c1C	20.5	14.6µM*	-20.4%	-5.3%	-7.7%	-2.2%
O=C(CN1C(=O)COc2ccc(S(=O)(=O)N3CCCCCC3)cc21)NCc1ccc(Cl)cc1	x	u	-24.0%	2.6%	-4.3%	10µM*
C#CCN(C[C@H]1[C@H](OC(=O)NCc2ccco2)[C@H](OC(=O)NCc2ccco2)C[C@H]2C(=O)N(c3ccccc3)C(=O)[C@@H]12)S(=O)(=O)c1ccc(C)cc1	-8.4	2.4%	u	x	-0.7%	13.0%
O=C(Nc1nc2c(F)cc(F)cc2s1)c1ccc2c(c1)OCCO2	x	-7.4%	-4.4%	44.7µM*	4.5%	x
O=C(CN1CCOCC1)N1CCOCC1	-5.6	23.4%	2.2%	x	3.7%	8.3%
CC(=O)C1C(C)CC2C3CCC4CC(=O)CCC4(C)C3CCC21C (centres undefined)	10.8	u	20.6µM*	x	5.6%	-2.3%
COC(=O)[C@@]12C[C@@H](CC(=O)NCc3cccs3)C(=O)N(Cc3ccco3)C1=CCC(C)(C)C2	u	u	18.4µM*	x	x	x
CCCn1c(O)c(N=NC(=O)c2cccnc2)c2cc(Br)ccc21	51.0	16.4µM*	u	3.8%	5.3%	1.7%
CC(=O)c1c(C)[nH]c(C(=O)Nc2ccc(C)c(C)c2)c1C	-25.8	-2.8%	-1.6%	3.6%	-6.2%	-2.4%
CCCCSc1nnc2n(-c3ccc(OC)cc3)c(=O)c3c4c(sc3n12)COC(C(C)C)C4 (centres undefined)	x	u	u	-2.1%	-20.2%	4.2%
Cn1c(=O)c(CCc2ccccc2)nc2cnc(Oc3ccccc3)nc21	x	-20.5%	u	x	x	x
COc1ccc(N2CCN(C(=O)CC(C)S(=O)(=O)c3ccc4c(c3)NC(=O)CO4)CC2)cc1 (centres undefined)	0.0	14.6µM*	13µM*	0.8%	-17.8%	-19.1%
O=C(/C=C/c1ccccc1Cl)Nc1ccccc1	-64.5*	-27.8%	-18.9%	4.1%	-44.2%	5.3%
Cc1ccc(NC(=O)CSc2nnc3ccccn23)cc1	-1.9	-11.4%	6.5%	-1.8%	23.4%	-4.9%
COc1ccc(N2C(=O)C3CCCN3C2c2cc(OC)c(OC)c(OC)c2)cc1 (centres undefined)	-21.1	-15.5%	-15.2%	4.9%	4.8%	10.7%
Cc1ccc(C)c(NC(=O)Cn2c(=O)n(Cc3ccc4c(c3)OCO4)c(=O)c3ccc(C(=O)NC4CCCCC4)cc32)c1	x	2.59µM*	u	-2.3%	-1.3%	-1.5%
CC(C)CC(=O)/C=C/n1c(=S)oc2ccccc21	-106.0*	3.26µM*	2.31µM*	-2.7%	-45.1%	-27.3%
CC(c1nnc(SCC(=O)c2c(N)n(C3CC3)c(=O)[nH]c2=O)n1-c1ccc(F)cc1)N(C)C (centres undefined)	-3.6	4.1%	2.91µM*	1.6%	-22.9%	-2.0%
CCN1C(=O)[C@H]2[C@@H](c3ccc(SC4CCCCC4)cc3)N[C@@](CC(C)C)(C(=O)OC)[C@H]2C1=O	-23.2	u	20.6µM*	-2.7%	-1.3%	0.9%
Cc1ccc(-n2c(Cc3ccccc3)nnc2SCc2nc(-c3cccs3)no2)cc1	x	u	u	3.7%	-41.7%	u
Cc1ccc2[nH]c3c(=O)n(CC(=O)NCCCN4CCN(c5ccc(F)cc5)CC4)ncc3c2c1	u	u	16.4µM*!	-0.3%	-9.3%	-18.2%
CCOc1ccc(NS(=O)(=O)c2cc(OC)ccc2OC)cc1	13.6	-18.4%	u	1.6%	-7.8%	-3.2%
CC(=O)c1ccc(-c2nnc(CCC(=O)N(C)Cc3c(C)nc4ccccn34)o2)s1	37.6	u	u	x	-17.8%	-19.6%

Compound activity deposited in PubChem by National Center for Advancing Translational Sciences (NCATS).
